From PubChem BioAssay (NCATS)
Inconclusive results are not listed. The list shows a part of the results. Activity calls are given as the source filed them. Unless noted, calls follow the shape of the dose curve; as a rule, active = well fitted curve in the direction sought with a large enough effect; inconclusive = small, poorly fitted or top-dose-only effect, or another doubt; inactive = no such curve, though single readings can be large; an effect the other way counts as inactive or inconclusive.

Legend:
[1] = S16 Schwann cell viability assay (CellTiter-Glo assay) (AID 624031);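 also: cellular ATP luminescence as a viability measure; plate controls were DMSO-treated cells for no effect and cell-free wells for full effect; nearly all actives have a fitted effect of over 70% in size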
In short: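 CellTiter-Glo ATP luminescence counter-screen in untransfected S16 rat Schwann cells, 24h compound exposure at 37 degree Celsius after overnight seeding (500-750 cells/well); response scaled between cell-free wells and DMSO (0% activity), curves classed by r2 and magnitude.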

[2] = S16 Schwann cell PMP22 intronic element firefly luciferase assay (AID 624032);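 also: plate controls were DMSO for no effect and PTC124 positive control mean for full effect; nearly all actives have a fitted effect of over 30% in size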
In short: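 Luciferase reporter of PMP22 intronic-element expression in stably transfected S16 rat Schwann cells, read by ONE-Glo luminescence after 24 h compound exposure at 37 C. Activity scaled between DMSO (0%) and positive-control PTC124; concentration-effect curves quality-classified.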

[3] = S16 Schwann cell PMP22 intronic element beta-lactamase assay (AID 624044; calls by dose curve;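 also: 0% = DMSO and -100% = potassium clavulanate positive control; nearly all actives have a fitted effect of over 15% in size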)
In short: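 Rat S16 Schwann cells with beta-Lac driven by a PMP22 intronic element, compound-treated 24 h at 37 °C. LiveBLAzer FRET B/G read: 460 nm normalized to potassium clavulanate vs DMSO; 535 nm FRET as viability; concentration-effect curves classified.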

7G8 = assay: qHTS profiling for inhibitors of Plasmodium falciparum proliferation (AID 504749); also: nearly all actives have a fitted effect of over 60% in size; also: potency is read from the fitted curve at half-maximal effect;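 as to activity, negative = inhibition: 0% = DMSO vehicle and full inhibition = artemisinin control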; details: P. falciparum in erythrocytes, SYBR Green DNA, 72 h; series mostly up to 28.7 µM
In short: (§1)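 Infected RBCs, 0.3% parasitemia/2.5% Hct final; cpd 72 h, 37 C, 5% CO2; lysis buffer with saponin/triton/SYBR Green I, o/n RT dark; FI 485/535; norm. to artemisinin (0.29 uM) and DMSO.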

CP215 = assay: as above; details: P. falciparum in erythrocytes, SYBR Green DNA, 72 h; series mostly up to 28.7 µM
In short: as §1

CP291 = assay: as above; details: P. falciparum in erythrocytes, SYBR Green DNA, 72 h; series mostly up to 28.7 µM
In short: as §1

CP297 = assay: as above; details: P. falciparum in erythrocytes, SYBR Green DNA, 72 h; series mostly up to 28.7 µM
In short: as §1

CP335 = assay: as above; details: P. falciparum in erythrocytes, SYBR Green DNA, 72 h; series mostly up to 28.7 µM
In short: as §1

Dd2 = assay: as above; details: P. falciparum in erythrocytes, SYBR Green DNA, 72 h; series mostly up to 28.7 µM
In short: as §1

GB4 = assay: as above; details: P. falciparum in erythrocytes, SYBR Green DNA, 72 h; series mostly up to 28.7 µM
In short: as §1

JCK = assay: as above; details: P. falciparum in erythrocytes, SYBR Green DNA, 72 h; series mostly up to 28.7 µM
In short: as §1

[4] = as above; details: P. falciparum in erythrocytes, SYBR Green DNA, 72 h, at 28.7 µM (top of the series)
In short: as §1

AS120 = assay: as above; details: P. falciparum in erythrocytes, SYBR Green DNA, 72 h; series mostly up to 28.7 µM
In short: as §1

ATS189 = assay: as above; details: P. falciparum in erythrocytes, SYBR Green DNA, 72 h; series mostly up to 28.7 µM
In short: as §1

CP237 = assay: as above; details: P. falciparum in erythrocytes, SYBR Green DNA, 72 h; series mostly up to 28.7 µM
In short: as §1

CP247 = assay: as above; details: P. falciparum in erythrocytes, SYBR Green DNA, 72 h; series mostly up to 28.7 µM
In short: as §1

HB3 = assay: as above; details: P. falciparum in erythrocytes, SYBR Green DNA, 72 h; series mostly up to 28.7 µM
In short: as §1

TAB109 = assay: as above; details: P. falciparum in erythrocytes, SYBR Green DNA, 72 h; series mostly up to 28.7 µM
In short: as §1

W2 = assay: as above; details: P. falciparum in erythrocytes, SYBR Green DNA, 72 h; series mostly up to 28.7 µM
In short: as §1

[5] = molecular target: DNA polymerase eta (Homo sapiens) (UniProt Q9Y253); assay: qHTS for Inhibitors of Polymerase Eta: Confirmatory Assay for Cherry-picked Compounds (AID 720502); details: Pol eta primer extension, TAMRA/BHQ fluorescence, 10 min; also: potency is read from the fitted curve at half-maximal effect
In short: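 Readout: TAMRA dequenching, ex 525/em 598 nm, read at 0 and 10 min. Enzyme: 10 nM human Pol eta, preincubated with compound 15 min RT. Substrate: 50 nM final annealed primer/reporter/template duplex.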

DNA polymerase eta (Homo sapiens), sequence (Q9Y253 whole entry, looked up): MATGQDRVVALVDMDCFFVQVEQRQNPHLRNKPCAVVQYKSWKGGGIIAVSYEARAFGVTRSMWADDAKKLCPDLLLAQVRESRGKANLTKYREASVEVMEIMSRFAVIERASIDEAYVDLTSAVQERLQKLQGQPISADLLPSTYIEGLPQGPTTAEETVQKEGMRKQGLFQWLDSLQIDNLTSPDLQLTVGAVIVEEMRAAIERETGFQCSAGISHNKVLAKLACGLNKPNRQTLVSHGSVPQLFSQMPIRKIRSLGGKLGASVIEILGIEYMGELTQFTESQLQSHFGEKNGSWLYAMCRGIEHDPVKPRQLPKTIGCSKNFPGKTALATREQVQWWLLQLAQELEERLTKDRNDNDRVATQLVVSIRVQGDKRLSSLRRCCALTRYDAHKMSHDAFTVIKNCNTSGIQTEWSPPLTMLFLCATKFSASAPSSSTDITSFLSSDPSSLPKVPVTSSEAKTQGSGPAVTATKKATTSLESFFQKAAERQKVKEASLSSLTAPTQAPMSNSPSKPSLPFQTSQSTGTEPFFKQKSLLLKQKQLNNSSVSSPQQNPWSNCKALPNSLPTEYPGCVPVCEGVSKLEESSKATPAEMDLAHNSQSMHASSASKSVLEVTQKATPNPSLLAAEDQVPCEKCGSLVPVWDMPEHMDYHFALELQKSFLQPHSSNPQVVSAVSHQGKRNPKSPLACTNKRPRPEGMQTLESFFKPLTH

C=C1CC[C@H](O)C/C1=C/C=C1\CCC[C@]2(C)[C@@H]([C@H](C)CCCC(C)C)CC[C@@H]12
active: Potency (7G8) 11.2 µM | Potency (Dd2) 12.6 µM
inactive: Potency [1] | Potency [2] | outcome [3] | Potency (CP215) | Potency (CP291) | Potency (CP297) | Potency (CP335) | Potency (GB4) | Potency (JCK)

Cc1c(C(=O)O)c(O)cc2c1C(=O)c1c(O)c([C@H]3O[C@H](CO)[C@@H](O)[C@H](O)[C@H]3O)c(O)c(O)c1C2=O
inactive: outcome [3] | activity, negative = inhibition ([4]; parasite line A) 5.98% | activity, negative = inhibition ([4]; parasite line B) 13.4% | Potency (7G8) | Potency (AS120) | Potency (ATS189) | Potency (CP215) | Potency (CP237) | Potency (CP247) | Potency (CP291) | Potency (CP297) | Potency (CP335) | Potency (Dd2) | Potency (GB4) | Potency (HB3) | Potency (JCK) | Potency (TAB109) | Potency (W2)

C=CCn1c(=S)[nH]c2scc(-c3ccco3)c2c1=O
active: Potency [5] 26.9 µM

N#Cc1ccccc1CN1C(=O)S/C(=C/c2cccn2-c2cccc(C(=O)O)c2)C1=O
active: Potency [5] 60.1 µM
